GDH-TPI counter-1: inhibits GDH-TPI coupling enzymes, artifact for Mtb FBA screen; GDH-TPI coupled enzyme counterscreen, NADH absorbance; 360,000 tested, 1.2% active; inhibition, % at 4.8 µM; in the data active means inhibition above about 30%;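 further: 0% = DMSO wells and 100% = wells lacking the enzyme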
BioA inh: inhibitors of Mycobacterium tuberculosis BioA enzyme; purified M. tuberculosis BioA enzyme, plate reader; 360,000 tested, 0.096% active; inhibition, % at 9.99 µM; in the data active means inhibition above about 40%
FadD28 FP inh: M. tuberculosis FadD28 bisubstrate binding inhibition. inhibition, % at 12.5 µM. FadD28 bisubstrate probe binding, fluorescence polarization. AID 588549. 360,000 tested, 0.22% active; in the data active means inhibition above about 8.5%, passing the limit was not always enough
SARS 3CLpro inh: SARS-CoV 3CLpro protease inhibition. AID 1706. inhibition, % at 6 µM. 290,000 tested, 0.14% active. recombinant SARS-CoV 3CLpro, quenched FRET peptide cleavage; in the data active means inhibition above about 12%
FBA Mtb inh: inhibits M. tuberculosis FBA enzyme. purified M. tuberculosis FBA, fluorescence read-out. P9WQA3. 360,000 tested, 2.3% active. inhibition, % at 1 µM. AID 588726;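 further: 0% = vehicle and 100% = reference inhibitor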
Target sequence (P9WQA3 whole entry, looked up): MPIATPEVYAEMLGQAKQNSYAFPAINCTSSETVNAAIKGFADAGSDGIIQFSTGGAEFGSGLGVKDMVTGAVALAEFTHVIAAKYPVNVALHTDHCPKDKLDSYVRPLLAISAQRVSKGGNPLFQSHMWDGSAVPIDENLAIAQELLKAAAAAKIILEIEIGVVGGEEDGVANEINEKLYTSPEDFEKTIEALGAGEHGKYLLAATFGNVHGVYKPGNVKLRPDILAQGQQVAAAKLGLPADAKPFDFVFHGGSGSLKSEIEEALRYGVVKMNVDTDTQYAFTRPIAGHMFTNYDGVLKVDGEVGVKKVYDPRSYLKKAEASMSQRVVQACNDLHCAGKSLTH
Mtb FBA inh conf: Mtb FBA inhibition, confirmed | shares compounds with FBA Mtb inh | purified M. tuberculosis FBA, fluorescence read-out | inhibition, % at 1 µM | 5,600 tested, 78% active;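 further: 0% = vehicle wells and 100% = reference inhibitor wells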
GDH-TPI counter-2: inhibits GDH-TPI coupling enzymes, flagging Mtb FBA hits | 5,600 tested, 81% active | AID 652141 | GDH-TPI coupled enzyme counterscreen, fluorescence | shares compounds with FBA Mtb inh | inhibition, % at 1 µM; in the data active means inhibition above about 10%
* hit, by the source's call; . = no result shown; + = active, no number. In the library only some 3.1% were active in any assay of this set; here they are far more common. Unless noted, no stated cut-off is given here; in the data, active means inhibition above about 27%; inactive means the rest.

SMILES | GDH-TPI counter-1 | BioA inh | FadD28 FP inh | SARS 3CLpro inh | FBA Mtb inh | Mtb FBA inh conf | GDH-TPI counter-2
CCc1ccc(N=C2NC(=O)/C(=C/c3cc(OC)c(OC)c(OC)c3)S2)cc1 | 30 | -2 | -2 | 0 | 1 | . | .
C[C@@H]1CCCCO[C@@H](CN(C)S(=O)(=O)c2cn(C)cn2)[C@@H](C)CN([C@@H](C)CO)C(=O)c2cc(NS(=O)(=O)c3ccc(Cl)cc3)ccc2O1 | . | -1 | . | . | . | . | .
COc1ccccc1S(=O)(=O)N[C@H]1CC[C@H](CCNC(=O)C2CCC2)O[C@@H]1CO | . | 1 | . | . | . | . | .
COc1cccc(C(=O)N2CCN(c3ccc(N4CCOCC4)nn3)CC2)c1 | -4 | . | 0 | . | 29* | 0 | 0
C[C@H]1CN([C@@H](C)CO)C(=O)c2cccc(NC(=O)c3cnccn3)c2O[C@@H]1CN(C)Cc1ccc(-c2ccccc2)cc1 | . | 3 | . | . | . | . | .
CCCNC(=O)N(C)C[C@@H]1Oc2cc(C#CC3CC3)ccc2S(=O)(=O)N([C@H](C)CO)C[C@H]1C | . | -4 | . | . | . | . | .
CC1(C)CC(n2c(NCCO)nc3c(c2=O)C2(CCCC2)Cc2ccccc2-3)CCO1 (configuration not stated) | 11 | 1 | -2 | 1 | 38* | + | 193*
COc1cccc(-c2cc(NC=O)c3ncc(-c4cccc(C(=O)N(C)C)c4)n3c2)c1 | 2 | 16 | -1 | . | 2 | . | .
O=C(CC(F)(F)F)N1C[C@@H]2[C@H](c3ccccc31)[C@@H](CO)N2C(=O)C1CC1 | . | -1 | . | . | . | . | .
N#Cc1ccc(-c2ccc(OCC(=O)NCCc3ccccc3)cc2)cc1 | 5 | . | -4 | 4 | 38* | 5 | 2
CCc1ccc(-c2cc(C(=O)NN3CCOCC3)c3ccccc3n2)s1 | 9 | . | 1 | -1 | 89* | 44* | 35*
CC1(C)CC(=O)c2cc(OCC(=O)N3CCOCC3)ccc2O1 | 15 | . | 1 | 1 | 48* | + | +
NC(=O)N/N=C/c1ccc2cccc(OCc3ccccc3)c2n1 | 14 | 0 | -3 | -2 | 57* | 173* | 138*
CCCN1[C@@H]2c3ccc(-c4ccncc4)c(=O)n3C[C@@H]2[C@@H](CO)[C@@H]1C(=O)NCCCN1CCOCC1 | . | 0 | . | . | . | . | .
COc1cc(OC)c(C2Nc3ccccc3NC3=C2C(=O)CC(C)(C)C3)cc1OC (configuration not stated) | 7 | -2 | -4 | 0 | 1 | . | .
CCC(=O)N(C)C[C@@H]1Oc2ncc(-c3ccccc3C)cc2C(=O)N([C@H](C)CO)C[C@H]1C | . | 1 | . | . | . | . | .
CN(C)c1ccc(NC(=O)C(=O)C2C(=O)Nc3ccccc32)cc1 (configuration not stated) | 14 | -1 | 1 | -2 | 0 | . | .
CCCn1nc2cc(C(=O)NCc3ccc(OC(F)(F)F)cc3)ccc2c1OCC | 1 | 1 | -1 | -2 | 37* | 102* | 81*
CCOC(=O)c1cnn(-c2ncnc3sc(C)c(C)c23)c1N | 6 | 0 | -1 | 6 | 77* | 84* | 66*
COc1ccc(-c2oc3ncnc(N)c3c2-c2ccccc2)cc1 | 5 | 1 | -4 | 7 | 27* | 5 | -2
CCS(=O)(=O)NCCc1csc(-c2ccc(OC)c(OC)c2)n1 | 12 | . | -1 | 2 | 55* | -3 | -5
CCC(=O)N(Cc1ccco1)Cc1cc2cc3c(cc2[nH]c1=O)OCO3 | 11 | . | 0 | 2 | 40* | + | 152*
COc1cccc(-c2ccc(C#N)c(SCC(=O)NCCc3ccccc3)n2)c1 | 4 | -2 | -1 | -1 | 4 | . | .
O=C(CSc1nnc(-c2ccccn2)n1Cc1ccccc1)N1CCCC1 | -2 | -3 | -1 | -1 | 84* | 101* | 68*
O=c1c(-c2ccccc2)c(O)c2ccccc2n1-c1ccccc1 | 19 | 0 | 0 | -3 | 32* | 87* | 73*
SMILES | GDH-TPI counter-1 | BioA inh | FadD28 FP inh | SARS 3CLpro inh | FBA Mtb inh | Mtb FBA inh conf | GDH-TPI counter-2
c1ccc(CNc2cnccn2)cc1 | 14 | 3 | -3 | 0 | 69* | 108* | 93*
NC(=O)c1cc2c(s1)-c1cc(Cl)ccc1SC2 | -3 | . | -2 | 1 | 1 | . | .
CCCn1c(=O)c2c(C(=O)OCC)cc(-c3ccco3)nc2n(CCC)c1=O | 6 | 0 | 1 | 4 | 41* | 166* | 124*
O=C(COc1cc2oc(=O)c3c(c2cc1Cl)CCCC3)NCc1cccnc1 | 0 | 5 | -2 | -3 | 2 | . | .
CCOCCCNC(=O)c1cc2cc3cc(OC)ccc3nc2o1 | 2 | 0 | -4 | -2 | 110* | 91* | 66*
O=C(OC1CCOC1=O)c1cc(-c2cccs2)nc2ccccc12 (configuration not stated) | 6 | 1 | -2 | 0 | 44* | 9 | 2
Cc1c(/C=N/NC(=O)c2cccnc2)c2ccccc2n1Cc1ccccc1 | 21 | 6 | -5 | -3 | -3 | . | .
CCC(=O)Nc1ccc2c(c1)OC[C@@H](C)N(C(C)=O)C[C@H](C)[C@H](OC)CN(C)C2=O | . | -1 | . | . | . | . | .
CCc1sc(C(=O)Nc2ccc3nc(C)sc3c2)cc1C | 4 | -5 | 2 | . | 2 | . | .
COc1ccc(S(=O)(=O)Nc2ccc3c(c2)CC(=O)N([C@H](C)CO)C[C@H](C)[C@H](CN(C)C(=O)Nc2c(C)noc2C)O3)cc1 | . | -3 | . | . | . | . | .
C[C@@H]1CN([C@@H](C)CO)C(=O)c2cccc(NC(=O)Nc3ccc(F)cc3)c2O[C@@H]1CN(C)C(=O)Nc1ccc(F)cc1 | . | 2 | . | . | . | . | .
CC(C)NC(=O)N(C)C[C@@H]1OCCCC[C@@H](C)Oc2ccc(NC(=O)Nc3ccc(F)cc3)cc2C(=O)N([C@@H](C)CO)C[C@H]1C | . | -1 | . | . | . | . | .
CCOC(=O)c1cc(-c2ccc(F)cc2)nc2c1c(=O)[nH]c(=O)n2Cc1ccccc1 | 4 | -2 | -1 | -5 | 3 | . | .
O=C(COc1ccc(/C=N/NC(=O)c2ccncc2)cc1)Nc1cccc([N+](=O)[O-])c1 | 17 | -1 | -1 | 1 | 4 | . | .
CNC(=O)/C(C#N)=C/c1c(N2CCN(c3ccccc3)CC2)nc2c(C)cccn2c1=O | 14 | 0 | 1 | -3 | 37* | -6 | -3
NC(=O)c1nsc(C(=O)N(c2ccccc2)C(C(=O)NCc2ccc(F)cc2)c2ccc(O)cc2)c1N (configuration not stated) | 4 | . | -4 | 0 | 37* | -2 | -5
CCOC(=O)N1CCC2(CC1)NC(=O)c1ccccc1N2 | 9 | . | -2 | . | 85* | 37* | 25*
O=C(NN=C1CCCC1)c1cc(Cl)cc(Cl)c1O | 9 | 2 | 20* | 4 | 41* | 70* | 61*

High-throughput results deposited in PubChem BioAssay by several laboratories.
